Results reported in PubChem BioAssay AID1645870 (National Center for Advancing Translational Sciences (NCATS), 2021).
“And” between values parts separate entries of the source, which are not always exact repeats. Equal values may be shown once. The campaign covered roughly 59,000 compounds. About 1,500 (2.5%) were called active. About 10% were inconclusive and are not listed. The call rests on the fitted dose curve; in most records, active means well fitted inhibition curve with a large enough effect; inconclusive means small, poorly fitted or top-dose-only effect; inactive means flat fitted curve, though single readings scatter. This excerpt belongs to a sample that is enriched for actives.

molecular target: N-terminal Xaa-Pro-Lys N-methyltransferase 1 (Homo sapiens) (UniProt Q9BV86); assay: Primary qHTS for Inhibitors of N-terminal methyltransferase 1 (NTMT1): MTaseGlo Assay; conditions: NTMT1 MTase-Glo SAH luminescence, purified enzyme; series mostly up to 114 µM; activity change, negative = inhibition: at the top concentration; further: nearly all actives have a fitted effect of over 65% in size;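 on activity change, negative = inhibition: plate controls were DMSO vehicle for no effect and no enzyme for full effect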
Sequence (Q9BV86 whole entry, looked up): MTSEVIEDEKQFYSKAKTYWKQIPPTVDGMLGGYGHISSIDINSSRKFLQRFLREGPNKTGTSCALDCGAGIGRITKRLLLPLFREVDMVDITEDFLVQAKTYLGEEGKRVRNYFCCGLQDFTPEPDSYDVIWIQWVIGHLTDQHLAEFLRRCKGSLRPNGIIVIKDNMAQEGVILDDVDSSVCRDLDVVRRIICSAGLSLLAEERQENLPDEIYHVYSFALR
Source text: Assay Submitter (PI): Rong Huang Ph.D.
Purdue University, West Lafayette, IN 47907
The N-terminal methytransferase 1 is the first methyltransferase that methylates protein alpha-N-amines and plays an important role in regulating cell mitosis, chromatin interactions and DNA repair. It is observed to be over-expressed in various cancer patient tissues like malignant melanoma and colorectal cancer tissues. Knockdown of NTMT1 in cancer cells causes cell mitotic defects and enhances sensitivity to DNA damaging chemotherapeutics. […] These critical cellular processes in which NTMT1 is implicated, coupled with emerging links to cellular dysfunction, strengthen the inference that NTMT1 is a compelling novel anticancer target. Progress have been made in understanding the molecular properties of NTMT1 and the biological consequences of protein alpha-N-terminal methylation, but there are no specific small molecule probes available for NTMT1 to fully characterize its MTase activity. To address this unmet need, a panel of assay is created and established to enable quantitative high-throughput screening (qHTS) for novel, potent, and selective small molecule NTMT1 inhibitors. Two orthogonal qHTS that use different reagents (ThioGlo vs. MTaseGlo) are developed for primary robotic screening against the NCATS chemical library of more than 400,000 small molecules. Identified inhibitors are reacquired, validated, and further characterized.
MTaseGlo Assay is a luminescence screen that measure the activity of methyltransferases based on the reaction product S-adenosyl homocysteine (SAH). The substrate SAM is converted to SAH upon enzyme activation. MTase-Glo reagent and detection solution convert SAH to ATP and measure the light from the luciferase reaction.
Materials: NTMT1 enzyme, substrate SPKRIA, control peptide RCC1-6 is provided by the Huang laboratory.
SEQUENCE No. (e.g., 1, 2, 3, etc.); […] (e.g., Cells, Incubation, Reagent, etc.); VALUE; DESCRIPTION
1; Enzyme; 3 uL; Dispense enzyme mixture (final concentrations of 125 nM NTMT1 and 100 uM SAM) into Greiner 1536-well white / solid bottom assay plate (Greiner Bio One, Monroe, NC).
2; Compounds; 23 nL; Compounds and controls were transferred via a Kalypsys Pin Tool (Wako USA) equipped with a 1536-slotted pin array (Wako Automation, Richmond, VA)
3; Incubation; 15 min; Incubate at room temperature
4; Substrate; 1 uL; Dispense 1 uL of substrate at final concentration of 1 uM. Buffer solution was dispensed in control wells. The assay plate was covered with metal lids.
5; Incubation; 30 min; Incubate at room temperature, protected from lights.
6; Reagent; 1 uL; Dispensed 5x MTase-Glo detection reagent (R) into the assay plate. The plate was covered with metal lids.
7; Incubation; 30 min; Incubate the assay plates at room temperature in the dark to allow for SAH to be converted to ADP.
8; Reagent; 5 uL; Dispense 5 uL of 1x MTase-Glo Detection Solution (R) to allow for ADP to be converted to ATP which was then detected with a luciferase reaction.
9; Centrifuge; 15 sec; Centrifuge the assay plate for 15 seconds at 1000 RPM.
10; Incubation; 30 min; Assay plates were incubation at room temperature in the dark.
11; Detection; Luminescence; Plates were read on ViewLux detector (PerkinElmer). Data were normalized to no-enzyme (0% activity) and no-inhibitor (DMSO; 100%) controls, and the resulting percent inhibition data were fitted to a 4-parameter Hill equation using GraphPad Prism.
Potency means the concentration at half of the fitted maximal effect.

Row | SMILES | activity change, negative = inhibition | Potency
1 | OC1CCC(Nc2nc(-c3ccccc3)nc3[nH]ccc23)CC1 (stereo not drawn) |  | inactive
2 | COc1ccc(OCC(=O)Nc2cccc(C(=O)OCc3cc(=O)n4nc(C)sc4n3)c2)cc1 |  | 50.1 µM (active)
3 | N#CN1CCC(NC(=O)c2ccc(F)cc2)CC1 | 10.9% (inactive) | 
4 | NC(=O)c1cnc2[nH]ccc2c1NC1C2CC3C[C@H]1CC(O)(C3)C2 (stereo partly drawn) | -9.6% (inactive) | 
5 | CC1=C(C(=O)Nc2ccccc2C)C(c2ccccc2Br)N=C(Nc2nc3ccccc3o2)N1 (stereo not drawn) | 10.4% (inactive) | 
6 | CCn1c(=O)c2cc(C(=O)NCCc3ccc(Cl)cc3)sc2c2ccccc21 | 4.04% (inactive) | 
7 | Cc1cn(CCN2CCN(c3ccccc3-c3cc(C#N)cc(C(=O)NCCCN4CCCC4)c3)CC2)c2ccccc12 |  | 50.1 µM (active)
8 | CCOc1ccc(CCNC(=O)c2cc3sccc3n2CCN2CCOCC2)cc1OCC | -2.87% (inactive) | 
9 | COc1cc(NC(=O)c2cc3ccc4cccnc4c3[nH]2)cc(OC)c1OC | -10.6% (inactive) | 
10 | COc1ccc(Cn2ccn(CC(=O)Nc3cc(C)ccc3C)c(=O)c2=O)cc1 |  | 79.4 µM (active)
11 | Cc1cc2c(s1)c1cnn(Cc3c(F)cccc3Cl)c(=O)c1n2C | 12.9% (inactive) | 
12 | CC(C)(c1ccc(OCC(O)CO)cc1)c1ccc(OCC(O)CCl)cc1 (stereo not drawn) |  | inactive
13 | CS(=O)(=O)c1ccc(C(=O)OCC(=O)N2CCC(c3ccccc3)CC2)cc1[N+](=O)[O-] | 12.1% (inactive) | 
14 | COc1cccc(OC2=NS(=O)(=O)c3ccccc32)c1 | -0.822% (inactive) | 
15 | CC(Cc1cnccn1)Nc1cnc2c(O)ccc(C(=O)O)c2c1 (stereo not drawn) | 28.5% (inactive) | 
16 | Cc1cc(C)n2ncc(C(=O)Nc3ccc(C)c(C)c3)c2n1 | 21.6% (inactive) | 
17 | O=C(Nc1cc(Cc2ccccc2)ccn1)c1ccc(-c2cccc([N+](=O)[O-])c2)o1 | 9.38% (inactive) | 
18 | O=C(OCC#CCSc1nnc(-c2ccco2)o1)c1ccc(F)cc1 | -0.0729% (inactive) | 
19 | CNc1oc(-c2ccc(-c3ccccc3)cc2)nc1C#N | -2.96% (inactive) | 
20 | COc1cc(NS(=O)(=O)c2ccc(C)cc2)ccc1C(=O)Nc1nc(-c2ccccc2)cs1 | 4.46% (inactive) | 
21 | COc1cc2ncnc(Nc3cccc(Cl)c3F)c2cc1OC(=O)N1CCN(C)C[C@H]1C |  | 35.5 µM (active) and 39.8 µM (active)
22 | Cc1cc(C(=O)Nc2cccc(C(F)(F)F)c2)c2c(C)nn(-c3cccc(F)c3)c2n1 | -2.97% (inactive) | 
23 | CCN(CC)CCNC(=O)c1cc(S(C)(=O)=O)ccc1OC | 10.6% [at 57.5 µM] (inactive) | 
24 | CCOc1cc(CCNC(=O)c2cc3sccc3n2Cc2ccccc2)cc(F)c1OCC | 13.1% (inactive) | 
25 | CCOc1cccc(-c2cc(-c3n[nH]c(=O)n3CC)c3ccccc3n2)c1 | -2.86% (inactive) | 
26 | Clc1cccc(-n2ncc3c(NCCc4ccccc4)ncnc32)c1 | -0.791% (inactive) | 
27 | [O-][n+]1onc(-c2ccccc2)c1CO | -13.1% (inactive) | 
28 | O=C(Nc1ncc(Cc2ccc(C(F)(F)F)cc2)s1)c1ccc(-c2ccc([N+](=O)[O-])cc2)o1 | 18.1% (inactive) | 
